Screening data from PubChem BioAssay.
HEK cytotox: HEK 293 cell cytotoxicity | HEK 293 viability, ATP luminescence (CellTiter-Glo), 48-72 h | Potency, µM (series often up to 115 µM), for the others: at the top dose activity change, negative = cytotoxicity, hits mostly inhibitors | 94,000 compounds, 6.6% hits | AID 1345083; further: nearly all actives have a fitted effect of over 60% in size
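CellTiter-Glo luminescence (cellular ATP) was read after 48 or 72 hr of compound exposure at 37 degree Celsius. Cells were HEK 293 plated at 250 cells/well.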
NIH3T3 tox: NIH 3T3 cell cytotoxicity; NIH 3T3 viability, CellTiter-Glo ATP luminescence, 48-72 h; Potency, µM (highest dose often 96.7 µM), for the others: top-dose activity change, negative = cytotoxicity, hits mostly inhibitors; 94,000 compounds, 4.3% hits; AID 1345082; further: nearly all actives have a fitted effect of over 55% in size
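Mouse fibroblast NIH 3T3 cells, 400 per well, received compound via pintool and were incubated for 48 or 72 hr prior to CellTiter-Glo ATP luminescence measurement.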
hNpr1 antagonist: antagonists of human natriuretic peptide receptor Npr1. P16066. AID 1347048. Potency, µM (doses to about 46.3 µM), for inactives: top-dose activity change, negative = inhibition, actives largely listed as inhibitors. HEK293 hNpr1 GloSensor cGMP, ANP-stimulated luminescence. 76,000 compounds, 1.6% hits; calls by dose curve; further: nearly all actives have a fitted effect of over 60% in size
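Compound pre-incubated 30 min at room temperature on GloSensor-loaded HEK293 cells stably carrying hNpr1 and the pGS-40F cGMP biosensor. Stimulation uses hNppA at 0.1 nM final; luminescence is taken at baseline and 20 min post-agonist.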
GPT2 inhibitor: blocks human glutamate pyruvate transaminase 2. Q8TD30. Recombinant GPT2, coupled pyruvate oxidase/HRP Amplex Red fluorescence. Potency, µM (series often up to 57.7 µM), inactives show at the highest dose activity change, negative = inhibition, actives largely listed as inhibitors. 100,000 compounds, 0.25% hits. AID 1671188; further: nearly all actives have a fitted effect of over 60% in size
Target sequence (Q8TD30 whole entry, looked up): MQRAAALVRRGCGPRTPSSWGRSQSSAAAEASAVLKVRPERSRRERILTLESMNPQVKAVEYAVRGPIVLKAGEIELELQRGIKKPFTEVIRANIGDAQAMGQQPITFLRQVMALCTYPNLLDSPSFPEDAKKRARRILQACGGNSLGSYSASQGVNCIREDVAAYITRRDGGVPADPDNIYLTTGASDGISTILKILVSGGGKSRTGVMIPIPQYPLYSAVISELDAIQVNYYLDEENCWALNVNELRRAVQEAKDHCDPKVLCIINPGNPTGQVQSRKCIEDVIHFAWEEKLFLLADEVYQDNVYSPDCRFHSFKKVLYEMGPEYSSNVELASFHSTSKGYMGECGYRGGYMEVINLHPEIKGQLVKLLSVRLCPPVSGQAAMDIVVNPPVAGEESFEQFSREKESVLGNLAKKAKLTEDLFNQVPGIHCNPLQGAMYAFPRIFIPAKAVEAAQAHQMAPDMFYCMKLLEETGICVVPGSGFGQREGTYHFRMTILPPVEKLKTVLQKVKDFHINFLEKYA
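Fluorescence of coupled pyruvate oxidase/HRP/Amplex Red system (50uM Amplex, 30 min, dark) reports pyruvate formed by GPT2. Enzyme reaction: 10ng/uL GPT2, 2mM L-alanine, 250uM a-KG, 30 min room temperature, pH 7.5; 50uM AOA control.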
FLuc inh: blocks purified firefly luciferase enzyme activity; 76,000 compounds, 2.5% hits; P08659; purified P. pyralis luciferase, luminescence, biochemical; Potency, µM (titrated, usually from 115 µM), hits mostly inhibitors; further: nearly all actives have a fitted effect of over 65% in size
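Biochemical qHTS: compound (6-point titration) added to 10uM D-luciferin plus 10uM ATP in Tris acetate pH 7.5 buffer with Mg, Tween-20 and BSA, then purified enzyme at 10nM; light output imaged.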
The depositor's hits bear a star; i = inactive; ? = inconclusive; · = no result shown; ! = repeats disagree; [ ] = remark or other dose. Shown are actives, neighbours in structure and some others; about 10% of the full set was active somewhere. Unless noted, the call rests on the fitted dose curve; in most records, active means well fitted curve in the direction sought with a large enough effect; inconclusive means small, poorly fitted or top-dose-only effect, or another doubt; inactive means no such curve, though single readings can be large; an effect the other way counts as inactive or inconclusive. On the % scale 0 is the no-effect control and ±100 the full control effect; potency means the concentration at half of the fitted maximal effect.

SMILES	HEK cytotox	NIH3T3 tox	hNpr1 antagonist	GPT2 inhibitor	FLuc inh
Fc1cccc(-c2cnc([C@@H]3COCCN3C3CCCCC3)[nH]2)c1	?	-23.3%[138 µM]	5.4%[70.6 µM]	4.7%[88.5 µM]	i
C=CCn1cc2c3c(cccc31)[C@H](CC(C)C)N[C@H](C(=O)N1CCN(C)CC1)C2	79.4µM*	63.1µM*	-5.3%[70.6 µM]	i	i
O=C(NC[C@H]1O[C@H](Cc2cc(-c3ccc(F)cc3)on2)CC[C@@H]1O)c1ccccc1F	-29.8%[172 µM]	-25.8%[138 µM]	?	-1.7%[88.5 µM]	22.4µM*
Cc1noc(C)c1CN1CCc2ncc(C(=O)Nc3ccccc3)n2CC1	-23.3%[172 µM]	?	-1.7%[70.6 µM]	i	i
COc1ccc(CNC(=O)O[C@H]2COCCN(c3nc4ccccc4s3)C2)cc1	89.1µM*	?	-0.6%[70.6 µM]	0.7%[88.5 µM]	i
CCOC(=O)C1CCCN(C(=O)c2cc(-c3ccc(Cl)cc3Cl)c3nncn3n2)C1 (centres undefined)	?	?	·	i	·
Cc1cccc(C(=O)N2CCC(Cc3nncn3CC3CC3)CC2)c1	-7.6%	-25.2%	-6.3%	i	i
COc1ccc(CN2CC(N(C)c3ccccc3C)C2)cc1	?	79.4µM*	·	i	·
COc1ccc(CCNC(=O)c2ccc(Cn3ccn4nc5c(c4c3=O)CCCC5)cc2)cc1OC	39.8µM*	?	?	-3.1%	i
CN(C)C(=O)C1CN(C(=O)NC2CCCCC2)CC12CCOCC2 (centres undefined)	-17.2%	-1.5%	-0.9%	1.2%	i
O=C(O)c1ccc(CN2C[C@@H](F)[C@@H](OCc3nc4ccc(C(F)(F)F)cc4[nH]3)C2)cc1	-4.9%	-12.7%	1.2%	i	i
Cc1cccc(-c2noc(CCC(=O)N3CCC(C)(c4noc(C)n4)CC3)n2)c1	44.7µM*	?	-12.0%	-23.5%	i
NC(=O)c1ccc(OC2CCN(S(=O)(=O)c3ccc(F)cc3)CC2)nc1	?	-22.4%	-3.4%	i	i
CC1=C[C@@H](CNCc2ccccn2)[C@H](C(C)C)C[C@H]1Cc1nnc(-c2ccccc2F)o1	22.4µM*	?	-20.8%[70.6 µM]	-17.7%[88.5 µM]	i
COc1ccc(-c2noc([C@@H]3Cc4nc[nH]c4CN3C(=O)NC3CCCCC3)n2)cc1	-28.3%[172 µM]	?	-15.1%[70.6 µM]	0.0%[88.5 µM]	?
COCC(=O)Nc1ccc(-c2noc([C@@H]3CCCN3Cc3cccnc3)n2)cn1	-19.2%[172 µM]	-26.8%[174 µM]	-0.8%[70.6 µM]	3.5%[88.5 µM]	i
CN1C[C@@H](NS(=O)(=O)c2ccccc2)C[C@H]1c1nc(Cc2ccccc2)no1	?	?	1.2%[70.6 µM]	-5.9%[88.5 µM]	i
Cc1ccc(C(=O)N2CCN(c3nnc4cccc(C)n34)CC2)cc1C	-17.7%	-16.7%	5.2%	i	i
CC1Oc2ccc(NC(=O)c3c(F)cccc3F)cc2CN(Cc2ccc(Cl)cc2)C1=O (centres undefined)	15.8µM*	?	-27.4%	i	i
CC1CCN(c2ncnc3c2CN(c2ccccc2)C(=O)N(C)C3)C1 (centres undefined)	-22.4%[172 µM]	-21.6%[138 µM]	4.5%[70.6 µM]	i	i
COc1ccc(-c2cccc(C(=O)NCc3ccc(C(F)(F)F)cc3)c2)nn1	39.8µM*	?	·	·	·
CN1CCC(NC(=O)C2(C)CCCc3cnc(NCc4ccccc4)nc32)CC1 (centres undefined)	?	-27.5%[138 µM]	0.0%[70.6 µM]	i	i
COc1cc(NC(=O)NC[C@H]2O[C@@H](CO)[C@@H](O)[C@@H]2N(C)Cc2ccccc2)cc(OC)c1	-10.1%	-13.5%	0.3%	i	i
COc1ncccc1-c1nc2cc(C(=O)NCCCc3ccccc3)ccc2o1	?	?	·	-2.9%	·
c1ccc(Nc2cc3c(cn2)CN(Cc2ccc4[nH]ccc4c2)CCN3)cc1	39.8µM*	28.2µM*	-28.0%[70.6 µM]	-25.9%[88.5 µM]	?
SMILES	HEK cytotox	NIH3T3 tox	hNpr1 antagonist	GPT2 inhibitor	FLuc inh
O=C(Cc1c[nH]c2ncc(-c3ccc(F)cc3)cc12)NCc1cccnc1	?	?	?	4.8%[88.5 µM]	?
CCc1cccc2c(C(CC(=O)NCCC(C)C)c3cccc(OC)c3OC)c[nH]c12 (centres undefined)	44.7µM*	?	-1.0%	?	i
CC1(C)C(=O)N(CC2CCOCC2)[C@H]2CN(Cc3cccs3)C[C@@H]2[S+]1(=O)[O-]	0.1%[172 µM]	79.4µM*	-2.6%[70.6 µM]	-0.8%[88.5 µM]	i
CCCCCNC(=O)C1CCCN(Cc2cccc(-c3ccsc3)c2)C1 (centres undefined)	31.6µM*	35.5µM*	·	·	·
COc1ccc(F)cc1-c1ccc(CN2CCC(N[S+](=O)([O-])c3cccc(C(F)(F)F)c3)C2)cc1 (centres undefined)	20µM*	12.6µM*	·	·	·
O=C(NCCCc1ccccc1)c1ccc2nc(-c3cccnc3Cl)oc2c1	?	44.7µM*	·	0.4%[88.5 µM]	·
c1cc(-c2cc3c(ccn3Cc3ccncc3)c(N3CCOCC3)n2)c2cc[nH]c2c1	31.6µM*	35.5µM*	-16.1%[70.6 µM]	-22.1%[88.5 µM]	i
COc1cccc(-c2ccc(C(=O)N3CCC(NC(=O)C4CCCC4)CC3)cc2)c1	?	?	·	1.1%	·
O=c1n(-c2ccc(F)cc2F)nc2n1CCN(Cc1ccc(F)cc1)C2	50.1µM*	?	18.9%	i	i
COc1ccc(NC2CCCN(C(=O)c3cc(C(C)=O)n[nH]3)C2)cc1OC (centres undefined)	2.1%	3.1%	-7.0%	?	i
c1ccc(Nc2cc3c(cn2)CN(Cc2cccs2)CCN3)cc1	50.1µM*	50.1µM*	-19.4%[70.6 µM]	?	?
COc1ccc(-c2cc(N3CCC(NC(=O)C4(c5ccccc5)CC4)CC3)n[nH]2)cc1	?	?	-9.2%	-0.2%	i
COCCNC(=O)CCC1CCN(C(=O)c2ccccc2Cl)CC1	-0.6%	i	4.8%	1.0%	31.6µM*
Cc1noc(-c2ccc(OC3CN(C(=O)Nc4ccccc4)C3)cc2)n1	?	-46.8%	12.6µM*	i	?
O=C(NC1CCCCCC1)c1ccc2nc(-c3ccnc(Cl)c3)oc2c1	?	-18.6%[138 µM]	·	0.0%[88.5 µM]	·
COc1ccc(-c2ccc3ncc(Nc4ccnc(N5CCOCC5)c4)n3n2)cc1OC	?	44.7µM*	3.5%[70.6 µM]	?	?
COc1ccc(C)cc1NC(=O)Cn1cccc1-c1nc(-c2ccc3c(c2)OCO3)no1	?	39.8µM*	-7.5%	-12.4%	i
C/C(=C\c1ccccc1)CN1CCC2(CC1)Cc1ccccc1CNC2=O	?	?	·	1.4%	·
CC(c1ccccc1)N1CCN(c2cccc(CN(C)[S+](C)(=O)[O-])c2F)CC1 (centres undefined)	79.4µM*	?	·	·	·
COc1ccc(CCC(=O)N2CCCCCC2CN2CCC(C)CC2)cc1 (centres undefined)	?	?	·	i	·
O=C(c1ccn[nH]1)N1CC=C(c2cnc3cnc(-c4ccccc4)cn23)CC1	-20.6%[172 µM]	22.4µM*	-1.0%[70.6 µM]	-8.5%[88.5 µM]	i
CCc1nn(-c2ccc(OC)cc2)c(Oc2ccccc2F)c1CCC(=O)NC(C)C	?	?	1.8%	-8.8%	i
O=C(CC(c1ccccc1)c1ccc2c(c1)OCO2)N1CCSCC1 (centres undefined)	?	-24.7%	?	-2.0%	i
